Data from PubChem BioAssay (NCI).
Compounds without any hit were thinned out: in the full panel of roughly 79,000, 15% have a hit. A number with no mark means an inactive call. Activity calls are given as the source filed them. Cut-off read from the data, not from the text of the source: active = growth inhibition above about 70%; inactive = the rest.

Key:
[1] = NCI Yeast Anticancer Drug Screen. Data for the rad50 strain (AID 155);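 note: 0% = growth of vehicle-only cultures of the same strain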; conditions: S. cerevisiae rad50 strain growth inhibition, stronger effect = higher value
Summary of the method: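 Growth of the mutant yeast was measured after compound exposure and referenced to vehicle-treated cultures.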

[2] = NCI Yeast Anticancer Drug Screen. Data for the mec2-1 strain (AID 157); conditions: S. cerevisiae mec2-1 strain, stronger effect = higher value
Summary of the method: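 Mutant yeast (mec2-1) grown with compound; growth inhibition relative to vehicle control reported.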

[3] = NCI Yeast Anticancer Drug Screen. Data for the sgs1 mgt1 strain (AID 161);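 note: 0% = growth of cultures given vehicle only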; conditions: S. cerevisiae sgs1 mgt1 strain, stronger effect = higher value
Summary of the method: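 This yeast growth screen uses a strain with defined DNA-repair lesions; compound-treated growth is compared with vehicle-treated growth.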

[4] = NCI Yeast Anticancer Drug Screen. Data for the cln2 rad14 strain (AID 165);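 note: 0% = growth equal to vehicle treated cultures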; conditions: S. cerevisiae cln2 rad14 strain, stronger effect = higher value
Summary of the method: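 Readout is yeast growth inhibition versus vehicle-treated controls, using a strain with cln2 and rad14 alterations exposed to compound.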

[5] = NCI Yeast Anticancer Drug Screen. Data for the bub3 strain (AID 167); conditions: S. cerevisiae bub3 mutant strain, stronger effect = higher value
Summary of the method: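 Whole-cell yeast assay. The mutant strain was incubated with compounds, and growth inhibition was determined by comparison with vehicle-treated cells.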

[6] = NCI Yeast Anticancer Drug Screen. Data for the mlh1 rad18 strain (AID 175); conditions: S. cerevisiae mlh1 rad18 strain growth inhibition, stronger effect = higher value
Summary of the method: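 Genetically defined yeast (DNA repair-deficient) exposed to compounds; growth inhibition determined relative to vehicle.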

[7] = at 5.0 µM (retest, dose inferred, filed as 0.5)
[8] = at 50.0 µM (retest, dose inferred, filed as 5.0)

SMILES | growth inhibition [1, 7] | growth inhibition [1, 8] | growth inhibition ([1]; at 50.0 µM) | growth inhibition [2, 7] | growth inhibition [2, 8] | growth inhibition ([2]; at 50.0 µM) | growth inhibition [3, 7] | growth inhibition [3, 8] | growth inhibition ([3]; at 50.0 µM) | growth inhibition [4, 7] | growth inhibition [4, 8] | growth inhibition ([4]; at 50.0 µM) | growth inhibition [5, 7] | growth inhibition [5, 8] | growth inhibition ([5]; at 50.0 µM) | growth inhibition [6, 7] | growth inhibition [6, 8] | growth inhibition ([6]; at 50.0 µM)
O=C(O)[C@@H]1CCCC[C@@H]1C(=O)N(C1CCCCC1)C1CCCCC1 | -4% | 79% (active) | 45.1% | -15% | 86% (active) | 14% | 8% | 73% (active) | 59% | -7% | 96% (active) | 28.6% | -5% | 96% (active) | 9.45% | -39% | 89% (active) | 0.5%
COc1ccc(C2=C(Cl)C(=O)N(c3ccc(OC)cc3OC)C(=O)C2(Cl)Cl)cc1 | 4% | 42% | 74.5% (active) | -9% | 36% | 89.9% (active) | 5% | 54% | 70.8% (active) | -9% | 25% | 44.5% | -5% | 28% | 56.5% | 3% | 8% | 79.8% (active)
CCCOc1ccc(-c2nc(-c3ccc(N=Cc4ccc(N(CCOS(C)(=O)=O)CCOS(C)(=O)=O)cc4C)cc3)cs2)cc1 | 13% | 82% (active) | 84.7% (active) | 7% | 83% (active) | 76.8% (active) | 8% | 89% (active) | 46.5% | 7% | 53% | 24.6% | -3% | 2% | 37% | 50% | 95% (active) | 92.4% (active)
C=CC[C@]1(C(C)C(OC(C)=O)c2ccc3c(c2)OCO3)C[C@@H](OC)C=CC1=O (stereo not given in full) | 10% | 98% (active) | 10.5% | 10% | 98% (active) | -0.85% | 10% | 98% (active) | -0.2% | -3% | 98% (active) | -12.7% | 4% | 98% (active) | 1.4% | 9% | 98% (active) | 40%
CC(=O)Nc1cccc2ccc(C)cc12 | 0% | 1% | -5.5% | 2% | 4% | 4.85% | 1% | 1% | -22.9% | 1% | 5% | 71.3% (active) | 1% | -1% | 23.1% | 0% | 2% | 41.8%
c1cc[c]([Sn]([S]c2cccc3cccnc23)([S]c2cccc3cccnc23)[c]2ccccc2)cc1 | 98% (active) | 99% (active) | 96.8% (active) | 99% (active) | 100% (active) | 98% (active) | 98% (active) | 99% (active) | 98% (active) | 98% (active) | 98% (active) | 95.5% (active) | 98% (active) | 99% (active) | 95.9% (active) | 98% (active) | 99% (active) | 97.6% (active)
CCCNC(=O)OCc1ccc(NCCN(CC)CC)c2c(=O)c3ccccc3sc12 | 10% | 17% | 69% | -7% | -6% | -24% | -4% | 16% | -8.85% | 13% | 17% | 9.95% | 14% | 10% | -31.1% | 3% | 2% | 1.05%
Cc1cc(N)c2c(c1O)C(=O)c1ccccc1C2=O | -2% | 47% | 7.5% | -1% | 26% | 7.35% | -5% | 39% | -0.6% | 0% | 21% | 25.1% | -5% | 42% | 20.8% | -3% | 47% | 18.2%
Clc1ccc2oc(N3CCCCC3)nc2c1 | 4% | 7% | 98.8% (active) | -3% | -3% | 99.2% (active) | 2% | 6% | 99% (active) | 2% | 6% | 98.2% (active) | 8% | 15% | 99.2% (active) | 4% | 11% | 98.7% (active)
O=C1NC(=O)N(c2ccc([N+](=O)[O-])cc2)C1=O | 9% | 3% | -0.3% | 8% | 2% | 1.1% | 3% | 6% | -2.95% | 9% | 5% | 18.1% | 6% | 5% | -4.4% | 0% | 7% | 10.2%
